# Sampled rows, rich in hits. Any-hit rate of the full collection: about 10%.
# MmCpn inh: blocks the Methanococcus maripaludis chaperonin Mm-Cpn | actives 0.031% (n = 330,000) | AID 504842 | Potency, µM (doses to about 76.9 µM), usual class: inhibitors | purified Mm-Cpn ATPase, ADP Transcreener TR-FRET; further: nearly all actives have a fitted effect of over 80% in size
#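 ATPase read-out: TR-FRET ADP immunoassay (anti-ADP Eu cryptate vs ADP-d2), ex 320 nm, em 590/665 nm; signal drops as ADP forms. Enzyme 25 nM, ATP 10 uM, 30 min at 37°C after 10 min compound preincubation.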
# PLK1 PBD block: PLK1 (human) polo-box domain binding inhibition. P53350. Plk1 PBD binding of FITC phosphopeptide, fluorescence polarization. Potency, µM, usual class: inhibitors. actives 2.8% (n = 360,000). AID 720504; further: series mostly up to about 57 µM; nearly all actives have a fitted effect of over 65% in size
# VDR inhibitor: blocks the human vitamin D receptor. P11473. VDR-SRC2-3 peptide fluorescence polarization, 2 h. Potency, µM, actives largely listed as inhibitors. actives 0.93% (n = 400,000)
# Target sequence (P11473 whole entry, looked up): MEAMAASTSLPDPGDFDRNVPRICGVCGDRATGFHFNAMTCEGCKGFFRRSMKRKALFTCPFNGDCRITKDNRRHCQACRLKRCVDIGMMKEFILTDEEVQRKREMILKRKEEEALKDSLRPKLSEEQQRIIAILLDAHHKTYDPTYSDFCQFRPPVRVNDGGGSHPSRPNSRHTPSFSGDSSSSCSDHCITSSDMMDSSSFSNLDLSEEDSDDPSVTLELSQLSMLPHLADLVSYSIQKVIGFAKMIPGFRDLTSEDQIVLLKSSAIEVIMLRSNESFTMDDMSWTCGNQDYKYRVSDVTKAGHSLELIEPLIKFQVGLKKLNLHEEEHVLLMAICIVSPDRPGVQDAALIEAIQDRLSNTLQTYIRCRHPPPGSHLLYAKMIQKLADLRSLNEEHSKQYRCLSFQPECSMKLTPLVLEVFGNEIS
#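 Signal is fluorescence polarization, reporting how far test compounds block the interaction of VDR with the SRC2-3 coregulator peptide after a 2 h room-temperature incubation.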
# CCT modulator: modulators of cytosolic chaperonin (CCT/TRiC) activity; AID 651819; purified chaperonin ATPase assay, HTRF ADP detection, 30 min; actives 0.3% (n = 360,000); activity change, % (test concentration not listed), hits read low; in the data active means activity change below about -30%
#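 TRiC at 40 or 20 nM final (batch-dependent) in 30 mM Tris pH 7.4, 100 mM KCl, 5 mM MgCl2, 1 mM DTT, with compound at single 76 uM and 10 uM ATP, 30 min at 37 deg C. ADP detected by HTRF Transcreener, 665/615 ratio.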
# G9a block: G9a (human) methyltransferase inhibition; G9a H3K9 monomethylation, AlphaScreen, 2 h; Potency, µM (doses to about 102 µM), actives largely listed as inhibitors; actives 8.8% (n = 350,000); AID 504332; further: nearly all actives have a fitted effect of over 75% in size
# Target sequence (Q96KQ7 913-1193 limits assumed): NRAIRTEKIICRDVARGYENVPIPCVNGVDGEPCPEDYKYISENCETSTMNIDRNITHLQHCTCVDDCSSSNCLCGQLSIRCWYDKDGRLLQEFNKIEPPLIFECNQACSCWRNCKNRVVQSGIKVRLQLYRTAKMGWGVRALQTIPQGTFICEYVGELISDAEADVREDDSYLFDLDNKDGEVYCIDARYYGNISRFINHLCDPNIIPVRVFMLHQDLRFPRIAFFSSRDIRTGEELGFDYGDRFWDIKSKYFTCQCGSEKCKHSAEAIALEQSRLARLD
#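 Methyltransferase reactions run at room temperature for 2 h (20 nM enzyme, 500 nM biotin-H3K9 peptide, 20 uM SAM) after a 15 min compound preincubation; product detected by AlphaScreen beads and anti-H3K9me1 antibody.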
# Sfp PPTase inh: inhibitors of Bacillus subtilis Sfp phosphopantetheinyl transferase. actives 3.5% (n = 310,000). Potency, µM, most hits filed as inhibitors. Q9F4F7. Biochemical Sfp PPTase activity, qHTS. AID 1490;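 further: the enzyme is Sfp with the accession as filed and its product quenches rhodamine fluorescence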
#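 Reaction rates are the 30-min fluorescence difference (ex 525, em 598 nm) in wells containing 15 nM Sfp, 5 uM rhodamine-CoA and 12.5 uM BHQ-2-YbbR at pH 7.6 with 10 mM MgCl2.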
# Numbers stand for hits; i = inactive; ? = inconclusive; nt = no result shown; [ ] = dose if it differs, or a comment. Unless noted, the call rests on the fitted dose curve; in most records, active means well fitted curve in the direction sought with a large enough effect; inconclusive means small, poorly fitted or top-dose-only effect, or another doubt; inactive means no such curve, though single readings can be large; an effect the other way counts as inactive or inconclusive.
SMILES,MmCpn inh,PLK1 PBD block,VDR inhibitor,CCT modulator,G9a block,Sfp PPTase inh
Cc1nn(C)cc1-c1n[nH]c(=S)n1-c1ccc(F)cc1,i,i,i,i,10µM,i
O=C(c1ccco1)N1CCC2(CC1)CCN(c1ccncc1)CC2,nt,nt,i,nt,i[12.7 µM],i
COc1ccc(N2Cc3ccccc3C2=NC(=O)c2ccc(C)cc2)cc1OC,i,i,i,i,44.7µM,i
Cc1sc2nc(CSc3nnnn3-c3ccc(Cl)cc3)[nH]c(=O)c2c1C,i,i,i,i,?,79.4µM
O=C(c1ccc(-c2cccc(Cl)c2)o1)N1CCN(c2ccc([N+](=O)[O-])cc2)CC1,i,27µM,?,i,i,i
O=C(Cc1ccc(NC(=O)N2CCSc3ncccc32)cc1)NCc1ccccc1,nt,nt,i,nt,i,nt
CCOc1ccc(N2C(=O)CN(O)C=C3N=c4ccccc4=C32)cc1,i,nt,nt,nt,i,4.47µM
COc1ccc(CC(=O)Nc2ccc(N3CCCC3)c(C)c2)cc1,i,i,i,i,8.9µM,i
Cc1cccc(NC(=S)NCCc2ccccc2)n1,i,33.6µM,i,i,i,56.2µM
Cc1ccc(C)c(Cn2c(=O)cc(C(F)(F)F)c3c(C)nn(C)c32)c1,nt,nt,i,nt,i,nt
CC(=O)Nc1ccc(C(=O)OC2CCCCC2=O)cc1 (stereo not drawn),i,i,?,i,i,i
CC(=O)N1CCC2(CC1)C/C(=N\NC(=S)Nc1ccccc1C)c1cc(O)ccc1O2,i,i,i,i,32µM,i
CC1CC(C)CN(C(=O)COC(=O)c2cc([N+](=O)[O-])ccc2N2CCOCC2)C1 (stereo not drawn),i,i,i,i,79µM,nt
CCC(C)NC(=O)CSc1nc2cc3c(cc2c(=O)n1Cc1ccco1)OCO3 (stereo not drawn),i,i,i,i,i,i
Nc1cc(N)nc(SCc2cc(=O)oc3cc4c(cc23)CCC4)n1,i,27µM,i,i,i[12.7 µM],i
O=C(NCc1ccccc1Cl)C1CCCN(C(=O)c2cnn(-c3ccc(F)cc3)c2-n2cccc2)C1 (stereo not drawn),nt,nt,i,nt,i,nt
O=C(CN1CCN(c2ccc([N+](=O)[O-])cc2)CC1)c1ccccc1,i,i,i,i,7.1µM,?
O=S(=O)(Nc1ccccc1)c1cccc2nonc12,i,i,i,i,?,i
CCn1ccc2cc(S(=O)(=O)N3CCC(C(=O)NCCc4ccccc4Cl)CC3)ccc21,nt,nt,i,nt,i,nt
COc1ccc(S(=O)(=O)C(C#N)c2nc3ccccc3nc2N2CCC(C)CC2)cc1 (stereo not drawn),i,nt,nt,nt,3.16µM,?
CC1=NNC(=O)C1C(c1cccc(O)c1)C(C#N)C#N (stereo not drawn),i,i,i,i,nt,i
Cc1ccc(/C=C2\C(=N)N3N=C(CC(=O)N4CCOCC4)SC3=NC2=O)o1,i,27µM,i,i,56µM,i
CCOC(=O)c1ccc2nc(C)cc(Nc3ccc(OC(C)C)cc3)c2c1,nt,nt,i,nt,i,nt
CCOc1ccc(N2CC(C(=O)NCc3cccc(C)c3)CC2=O)cc1 (stereo not drawn),i,5.97µM,i,i,i[12.7 µM],i
CCc1ccc(S(=O)(=O)Nc2ccc(O)c3c(=O)cc(-c4ccccc4Cl)oc23)cc1,i,i,i,i,?,i
SMILES,MmCpn inh,PLK1 PBD block,VDR inhibitor,CCT modulator,G9a block,Sfp PPTase inh
CN(C)c1ccc(C(=O)N2CCNC(=O)C2CC(=O)Nc2ccc(F)cc2)cc1 (stereo not drawn),i,i,?,i,i[12.7 µM],i
CO/N=C(/C(=O)N[C@@H]1C(=O)N2C(C(=O)O)=C(COC(N)=O)CS[C@H]12)c1ccco1,nt,nt,50.1µM,nt,i,i
CCOc1ccc2nc(N3CCN(C(=O)c4ccc5c(c4)CCCC5)CC3)sc2c1,nt,nt,i,nt,i,nt
COc1ccc(CCC(=O)N2CCN(S(=O)(=O)c3cccs3)CC2)cc1,i,i,i,i,44.7µM,nt
Cn1c(SCc2nc3ccccc3[nH]2)nnc1-c1cnccn1,i,i,i,i,i,i
CC(=O)Nc1ccc(SCCCC(=O)c2ccccc2)cc1,i,13.4µM,i,i,44.7µM,i
COc1ccc(C(=O)NCCn2cc(SCC(=O)Nc3ccc(F)cc3)c3ccccc32)cc1,nt,nt,i,nt,i,nt
Cc1ccc(Nc2c3c(nc4nncn24)CCC3)cc1C,nt,nt,i,nt,i,nt
CC1=C(C(=O)OCc2ccccc2)C(c2ccccc2)NC(=O)N1CCCCCC(=O)O (stereo not drawn),i,i,i,i,79µM,i
CC(=O)N1CCN(Cc2nc3cc(NC(=O)COc4cccc(C)c4)ccc3n2C)CC1,i,i,i,i,6.31µM,i
Cc1ccc2ncc3c(-c4ccc(F)cc4)nn(CC(=O)Nc4ccccc4C)c3c2c1,nt,nt,i,nt,i,nt
O=C(Nc1ccc(N2CCOCC2)cc1)c1ccc(Cl)nc1,i,i,i,i,50µM,i
N#Cc1ccc(COC(=O)c2cc(=O)c3ccccc3o2)cc1,i,i,i,i,i,i
O=C(O)c1cccc(Cn2c(Cl)c(/C=N/Nc3ccccc3)sc2=O)c1,i,?,?,i,13µM,8.9µM
CO/S(=N\S(=O)(=O)c1ccc(Cl)cc1)c1ccc([N+](=O)[O-])cc1 (stereo not drawn),nt,nt,?,nt,3.2µM,nt
Cn1c2ccc(F)cc2c2ncn(Cc3ccco3)c(=O)c21,i,i,i,i,i,50µM
CC(=O)N1CCN(c2nc(-c3ccco3)c3c(c2C#N)CC(C)(C)SC3)CC1,i,i,i,i,i,45µM
CCc1ccccc1NC(=O)Nc1cc(C(=O)NCc2ccc(C)cc2)ccc1N1CCCC1,nt,nt,i,nt,i,nt
O=C(CC1NCCNC1=O)Nc1ccc(F)c(Cl)c1 (stereo not drawn),nt,nt,i,nt,i,nt
COc1ccc(NC(=O)c2cc3n(n2)C(C(F)(F)F)CC(c2ccco2)N3)cc1 (stereo not drawn),i,i,i,i,?,i
COC(=O)[C@@]1(Cc2ccc(F)cc2)[C@H]2c3cc(C(=O)N4CCCC4)n(CCc4ccc(O)c(O)c4)c3C[C@H]2CN1C(=O)c1ccccc1,i,nt,nt,nt,7.1µM,i
CN(C(=O)CSc1nc2ccccc2n1CC(=O)N(C)c1ccc(F)cc1)c1ccccc1,nt,nt,i,nt,i[12.7 µM],nt
Cc1ccc(S(=O)(=O)N2[C@@H](c3ccccc3)C(C(=O)O)=CC[C@H]2c2ccc(C(C)C)cc2)cc1,i,?,i,i,i[2.33 µM],nt
CCOC(=O)CSC(=S)NC(=O)c1ccc(OC)cc1,i,2.99µM,?,i,?,i
Nc1nc(Nc2ccccc2)sc1C(=O)c1ccccc1,i,i,i,i,44.7µM,i
O=C(COC(=O)CCc1nc2ccccc2c(=O)[nH]1)Nc1ccccc1,i,i,i,i,nt,nt
Oc1c(Cl)cc(Cl)c2c1NCCC2,i,4.7µM,32µM,i,?,16µM
Cc1nc(NCc2ccccc2)c2nc(-c3ccccc3)n(CCN3CCCCC3)c2n1,nt,nt,nt,nt,nt,i
COCCN(C(=S)Nc1c(C)cc(C)cc1C)C(C)c1cccs1 (stereo not drawn),i,?,i,i,?,50µM
CCS(=O)(=O)N1Cc2ccccc2CC1C(=O)NCc1cccc(OC)c1 (stereo not drawn),i,i,i,i,i,i

# Assay outcomes (PubChem BioAssay)
